Experimental findings from publication PMC8384837, “Expanding the binding specificity for RNA recognition by a PUF domain” are described below.

What all share (experiment): yeast three-hybrid, YBZ-1, SC-Leu-His + 0.5 mM 3-AT, 4 days
Conditions in all cases: tags: N-Gal4 AD-HA kept; label: inside an RPR1-promoter hybrid RNA with tandem MS2 sites; ssRNA

Assay [1] deals with PUM1 PUF domain R4-SRY (Homo sapiens, UniProt Q14671 828-1176, N971S;H972R;Q975Y). The method in brief: (§1)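 A centromeric plasmid in strain YBZ-1 co-expressed Pumilio-1 PUF domain libraries, randomized at the three base-contacting residues of each repeat, with matching RNA elements; the strain carries a LexA–MS2 coat fusion and a HIS3 reporter. After four days on SC-Leu (input) or SC-Leu-His + 0.5 mM 3-AT (selection), the repeat regions were PCR-amplified and Illumina-sequenced. The interaction score is the log change in variant frequency from input to selection, using log2 and a pseudocount of 1 where absent.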

For assay [2], the target named is PUM1 PUF domain R4-SHP (Homo sapiens, UniProt Q14671 828-1176, N971S;Q975P). The method in brief: as §1
In assay [3] the target is PUM1 PUF domain R3-DRQ (Homo sapiens, UniProt Q14671 828-1176, C935D). The method in brief: as §1
The target in assay [4] is PUM1 PUF domain R8-PWR (Homo sapiens, UniProt Q14671 828-1176, N1122P;Y1123W;Q1126R). The method in brief:
as §1

For assay [5], the target named is PUM1 PUF domain R3-YRR (Homo sapiens, UniProt Q14671 828-1176, C935Y;Q939R). The method in brief: as §1
Assay [6] concerns the target PUM1 PUF domain R3-LNG (Homo sapiens, UniProt Q14671 828-1176, C935L;R936N;Q939G). The method in brief:
as §1

For assay [7], the target named is PUM1 PUF domain R8-CFK (Homo sapiens, UniProt Q14671 828-1176, N1122C;Y1123F;Q1126K). The method in brief: as §1
The target in assay [8] is PUM1 PUF domain R8-KHY (Homo sapiens, UniProt Q14671 828-1176, N1122K;Y1123H;Q1126Y). The method in brief:
as §1

Assay [9] addresses PUM1 PUF domain R3-SCD (Homo sapiens, UniProt Q14671 828-1176, C935S;R936C;Q939D). The method in brief:
as §1

Assay [10] concerns the target PUM1 PUF domain R3-FRC (Homo sapiens, UniProt Q14671 828-1176, C935F;Q939C). The method in brief:
as §1

In the case of “GGCUAGAACUAGUGGAUCCCCCGGCGCCCGGCGGCUCGAGCCCGGGUAAGUGUAUAUAGUCUGCAUGCCGCCGGGCGCCAUGCCUGCAGGUCGACUCUAGAAAACAUG”, the binding signal was 0.46 log2 enrichment (interaction score) in assay [1] and 5.36 log2 enrichment (interaction score) in [2].
For “GGCUAGAACUAGUGGAUCCCCCGGCGCCCGGCGGCUCGAGCCCGGGUAAGUGUAAAUAGUCUGCAUGCCGCCGGGCGCCAUGCCUGCAGGUCGACUCUAGAAAACAUG”, the binding signal in assay [3] is 4.43 log2 enrichment (interaction score); in [1], 5.27 log2 enrichment (interaction score); in [4] it was 4.27 log2 enrichment (interaction score).
With “GGCUAGAACUAGUGGAUCCCCCGGCGCCCGGCGGCUCGAGCCCGGGUAAGUGUAAUUAGUCUGCAUGCCGCCGGGCGCCAUGCCUGCAGGUCGACUCUAGAAAACAUG”, the binding signal was 0.22 log2 enrichment (interaction score) in assay [5] and 1.7 log2 enrichment (interaction score) in [6].
As for “GGCUAGAACUAGUGGAUCCCCCGGCGCCCGGCGGCUCGAGCCCGGGUAAGCGUAAAUAGUCUGCAUGCCGCCGGGCGCCAUGCCUGCAGGUCGACUCUAGAAAACAUG”, the values for the binding signal in assay [7], in [4] and in assay [8] were 4.21 log2 enrichment (interaction score), 4.3 log2 enrichment (interaction score) and 4.22 log2 enrichment (interaction score), respectively.
Regarding “GGCUAGAACUAGUGGAUCCCCCGGCGCCCGGCGGCUCGAGCCCGGGUAAGUGUAAGUAGUCUGCAUGCCGCCGGGCGCCAUGCCUGCAGGUCGACUCUAGAAAACAUG”, the binding signal is 4.01 log2 enrichment (interaction score) in assay [5], 5.61 log2 enrichment (interaction score) in assay [9], 3.21 log2 enrichment (interaction score) in assay [6] and 4.65 log2 enrichment (interaction score) in [10].
“GGCUAGAACUAGUGGAUCCCCCGGCGCCCGGCGGCUCGAGCCCGGGUAAGUGUACAUAGUCUGCAUGCCGCCGGGCGCCAUGCCUGCAGGUCGACUCUAGAAAACAUG”: the binding signal in assay [2] was 5.25 log2 enrichment (interaction score).
